Test results as given in PubChem BioAssay (Tox21).
Results filed as inconclusive are left out. A call without a number means that no potency is given here. Active and inactive are the calls of the source. Calls come from the whole dose curve; as a rule, active = well fitted cell-killing curve with a large enough effect in the repeat runs; inconclusive = weak or mixed curves, or effect the other way; inactive = flat fitted curve, though single readings scatter.

Assay: qHTS assay to identify small molecule antagonists of the androgen receptor (AR) signaling pathway using the MDA cell line - cell viability counter screen (AID 743041; note: nearly all actives have a fitted effect of over 45% in size)
Settings: MDA-kb2 viability, CellTiter-Fluor, 16 h, cells co-treated with R1881 androgen agonist; series mostly up to 70.3 µM
Source text: National Center for Advancing Translational Sciences [NCATS]
NIH Chemical Genomics Center [NCGC]
U.S. Environmental Protection Agency [EPA]
National Institutes of Environmental Health Sciences [NIEHS]
National Toxicology Program [NTP]
U.S. Food and Drug Administration [FDA]
Androgen receptor (AR), a nuclear hormone receptor, plays a critical role in AR-dependent prostate cancer and other androgen related diseases. Endocrine disrupting chemicals (EDCs) and their interactions with steroid hormone receptors like AR may cause disruption of normal endocrine function as well as interfere with metabolic homeostasis, reproduction, developmental and behavioral functions. To identify the compounds that inhibit AR signaling, MDA-kb2 AR-luc cell line (from ATCC, deposited by Wilson et al.) was used to screen the Tox21 10K compound library. MDA-kb2 AR-luc cell line is human breast carcinoma cell line that was stably transfected with a luciferase reporter gene under control of the MMTV promoter containing response elements for both androgen receptor (AR) and glucocorticoid receptor (GR). The cytotoxicity of the Tox21 compound library against the MDA-kb2 AR-luc cell line was tested in parallel by measuring the cell viability using CellTiter-Fluor assay (Promega, Madison, WI) in the same wells.
Tox21 Assay Protocol Summary:
MDA-kb2 AR-luc cells were dispensed at 3,000 cells/4 uL/well of culture medium into white wall/solid-bottom 1536-well plates using a Multidrop Combi (ThermoFisher Scientific, Waltham, MA) dispenser. After the assay plates were incubated at a 37C and 0% CO2 for 5 hr, 23 nL of compounds dissolved in DMSO, positive controls or DMSO only was transferred to the assay plate by a Pintool station (Kalypsys, San Diego, CA), followed by addition of 1 uL of agonist (R1881) in culture medium using a Bioraptr Flying Reagent Dispenser (FRD) workstation (Beckman Coulter, Indianapolis, IN, USA). The plates were incubated at a 37C and 0% CO2 for 16 h. After 15.5 h incubation, 1uL of CellTiter-Fluor reagent (Promega) was added using a Bioraptr FRD to each plate for measuring cytotoxicity. The fluorescence intensity was quantified on a ViewLux plate reader (PerkinElmer, Shelton, CT) following 30 min incubation at 37C and 0% CO2.
Potency is the fitted concentration of half-maximal effect.

Structure (SMILES) | Potency
O=P(O)(O)OC(Cn1cncn1)(Cn1cncn1)c1ccc(F)cc1F | inactive
CCCC(=O)N1CCCN(c2nc(N)c3cc(OC)c(OC)cc3n2)CC1 | inactive
C#C[C@]1(O)CC[C@H]2[C@@H]3CCC4=C(CCC(=O)C4)[C@H]3CC[C@@]21C | inactive
O=C(O)[C@H](CC(=O)N1C[C@H]2CCCC[C@H]2C1)Cc1ccccc1 | inactive
COC(=O)[C@H]1[C@H]2C[C@@H]3c4[nH]c5ccccc5c4CCN3C[C@H]2C[C@@H](OC(=O)c2cc(OC)c(OC)c(OC)c2)[C@@H]1OC | inactive
C[N+]1(C)[C@@H]2CC(OC(=O)C(O)(c3cccs3)c3cccs3)C[C@H]1[C@@H]1O[C@@H]12 (stereo not given in full) | inactive
CCCCC/C=C\C/C=C\C/C=C\CCCCC(=O)O | inactive
CC(=O)Nc1ccc(OC(=O)c2ccccc2O)cc1 | inactive
CCOC(=O)Oc1c(OC)cc(C(=O)O[C@@H]2C[C@@H]3CN4CCc5c([nH]c6cc(OC)ccc56)[C@H]4C[C@@H]3[C@H](C(=O)OC)[C@H]2OC)cc1OC | inactive
CN=C1C=CC(=C(c2ccc(N(C)C)cc2)c2ccc(N(C)C)cc2)C=C1 | 7.5 µM (active)
O=P(O)(O)OC[C@H](O)CO | inactive
C=C[C@]1(C)C[C@@H](OC(=O)CO)[C@]2(C)[C@H](C)CC[C@]3(CCC(=O)[C@H]32)[C@@H](C)[C@@H]1O | inactive
C=CC1=C(C)C2=CC3=NC(=C(CC(=O)[O-])C4=NC(=C(C)C4=C([O-])[O-])C=c4[n-]c(c(C)c4CC)=CC1=N2)C(CCC(=O)[O-])C3C.[Cu+2].[Na+].[Na+].[Na+] (stereo not given) | 22.1 µM (active)
CC(=O)[C@]1(O)Cc2c(O)c3c(c(O)c2[C@@H](O[C@H]2C[C@H](N)[C@H](O)[C@H](C)O2)C1)C(=O)c1c(O)cccc1C3=O | 11.9 µM (active)
CO/N=C(\C(=O)N[C@@H]1C(=O)N2C(C(=O)OCOC(=O)C(C)(C)C)=C(/C=C\c3scnc3C)CS[C@H]12)c1csc(N)n1 | inactive
O=C(O)CO.[NH2-].[NH2-].[Pt+2] | inactive
CCC(Oc1ccccc1)C(=O)N[C@@H]1C(=O)N2[C@@H]1SC(C)(C)[C@@H]2C(=O)O (stereo not given in full) | inactive
CCOc1ccc(N=C(C)Nc2ccc(OCC)cc2)cc1 | inactive
C[C@]12C=CC(=O)C=C1CC[C@@H]1[C@@H]2[C@@H](O)C[C@@]2(C)[C@H]1CC[C@]2(O)C(=O)COC(=O)CCC(=O)O | inactive
CC(CN1c2ccccc2Sc2ccc(S(=O)(=O)N(C)C)cc21)N(C)C (stereo not given) | inactive

Structure (SMILES) | Potency
C#C[C@]1(O)CC[C@H]2[C@@H]3CCC4=CC(=O)CC[C@@H]4[C@H]3C(=C)C[C@@]21CC | inactive
C[C@]12CC[C@@H]3c4ccc(O)cc4CC[C@H]3[C@@H]1CC[C@@H]2OP(=O)(O)O | inactive
O=C(NCCNCC(O)COc1ccc(O)cc1)N1CCOCC1 (stereo not given) | inactive
CC[C@H](C)[C@@H]1NC(=O)[C@H](Cc2ccc(O)cc2)NC(=O)[C@@H](N)CSSC[C@@H](C(=O)N2CCC[C@H]2C(=O)N[C@@H](CC(C)C)C(=O)NCC(N)=O)NC(=O)[C@H](CC(N)=O)NC(=O)[C@H](CCC(N)=O)NC1=O | inactive
CC1(C)S[C@@H]2[C@H](NC(=O)C(N)c3ccccc3)C(=O)N2[C@H]1C(=O)OC1OC(=O)c2ccccc21 (stereo not given in full) | inactive
CCCCC(O)c1ccccc1 (stereo not given) | inactive
O=C1NC(=O)[C@H]2[C@@H]1[C@@H]1C=C[C@H]2C1 | inactive
COCC(=O)Nc1cc(Sc2ccccc2)ccc1N=C(NC(=O)OC)NC(=O)OC | inactive
CC1(C)C2CC[C@]3(C)[C@H](C(=O)C=C4[C@@H]5C[C@@](C)(C(=O)O)CC[C@]5(C)CC[C@]43C)[C@@]2(C)CC[C@@H]1O[C@H]1O[C@H](C(=O)O)[C@@H](O)[C@H](O)[C@H]1O[C@@H]1O[C@H](C(=O)O)[C@@H](O)[C@H](O)[C@H]1O (stereo not given in full) | inactive
CN1[C@@H]2CC[C@H]1CC(OC(c1ccccc1)c1ccccc1)C2 (stereo not given in full) | inactive
O=C(O)CCC/C=C\C[C@@H]1[C@@H](/C=C/[C@@H](O)COc2cccc(Cl)c2)[C@H](O)C[C@@H]1O | inactive
Cc1ccc(/C(=C\CN2CCCC2)c2cccc(/C=C/C(=O)O)n2)cc1 | inactive
CC(C(=O)O)c1ccc(C2CCCCC2)c2ccccc12 (stereo not given) | inactive
CCC(=O)O[C@]1(C(=O)CCl)[C@@H](C)C[C@H]2[C@@H]3C[C@H](F)C4=CC(=O)C=C[C@]4(C)[C@@]3(F)[C@@H](O)C[C@@]21C | inactive
CC(C)N1CCN(c2ccc(OC[C@H]3CO[C@](Cn4cncn4)(c4ccc(Cl)cc4Cl)O3)cc2)CC1 | inactive
Cn1nnnc1SCC1=C(C(=O)O)N2C(=O)[C@@H](NC(=O)[C@H](O)c3ccccc3)[C@H]2SC1 | inactive
CN[C@@H]1[C@H](O[C@H]2[C@H](O[C@H]3[C@H](O)[C@@H](O)[C@H](N=C(N)N)[C@@H](O)[C@@H]3N=C(N)N)O[C@@H](C)[C@]2(O)CO)O[C@@H](CO)[C@H](O)[C@H]1O | inactive
O=C1O[C@H]2[C@H](O)[C@@H]1OC(O)[C@H]2O (stereo not given in full) | inactive
O=C(c1cc2ccccc2o1)N1CCN(Cc2ccccc2)CC1 | inactive
CS(=O)(=O)c1ccc(C2=C(c3ccccc3)C(=O)OC2)cc1 | inactive
